Results on 24 molecules are retold here after PubChem BioAssay (Tox21).

Calls of active or inactive are those of the source. Where a call stands in place of a potency, no number is given. The call rests on the fitted dose curve; in most records, active means well fitted curve in the direction sought with a large enough effect in the repeat runs; inconclusive means weak or mixed curves; inactive means flat fitted curve, though single readings scatter.

This assay can be described thus: qHTS assay to test for compound auto fluorescence at 590 nm (red) in HEK293 cells (AID 720679). The settings on record: red autofluorescence 540/590 nm; series mostly up to 91.3 µM. A digest of the protocol:
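Using HEK293 cells at 2,000 per well, the screen added 23 nL of each compound after cell attachment and incubated overnight (37C, 5% CO2). The plate reader then captured red-label fluorescence, Ex/Em 540/590nm.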
For orientation: Quantitative high-throughput screening tests each substance at several concentrations.
Regarding `IC(I)I`, the Potency result was “inactive”. Next, `CC1(C)NC(=O)N(c2ccc([N+](=O)[O-])c(C(F)(F)F)c2)C1=O`: “inactive”; `CN1CCOCC1`: “inactive”; `CC(=O)O[C@]1(C(C)=O)CC[C@H]2[C@@H]3C=C(C)C4=CC(=O)CC[C@]4(C)[C@H]3CC[C@@]21C`: “inactive”. For the molecule `O=[Se](O)O`, the Potency entry was “inactive”.

In the case of `C=C[Si](OCCOC)(OCCOC)OCCOC`, the Potency entry was “inactive”. Next, `Cc1ccc(C)c(O)c1`: “inactive”; `COc1cc([C@H]2Oc3cc([C@H]4Oc5cc(O)cc(O)c5C(=O)[C@@H]4O)ccc3O[C@@H]2CO)ccc1O`: “inactive”. For `C=CC(C)(O)CCC=C(C)C` (centres undefined), the Potency result is “inactive”.

Consider `Cc1ccc(C(C)(C)C)cc1`, for which the Potency entry is “inactive”. For `Clc1ccc(Sc2cc(Cl)c(Cl)cc2Cl)cc1`, the Potency entry is “inactive”. Next, `O=C(O)c1ccc(O)cc1`: “inactive”; `Cc1ccc(S(=O)(=O)NCl)cc1`: “inactive”; `CN(Cc1cnc2nc(N)nc(N)c2n1)c1ccc(C(=O)N[C@@H](CCC(=O)O)C(=O)O)cc1`: “inactive”. Next, `O=C(O)c1cc(=O)[nH]c(=O)[nH]1`: “inactive”; `CC[C@]12CCCN3CCc4c(n(c5ccccc45)[C@@](O)(C(=O)OC)C1)[C@@H]32`: “inactive”.

In the case of `FC(F)(F)C(Cl)Br` (centres undefined), the Potency entry is “inactive”. Next, `NCCOCCO`: “inactive”. In the case of `CN(C)/N=N/c1nc[nH]c1C(N)=O`, the Potency result was “inactive”. Then `CC1(C)C(C=C(Cl)Cl)C1C(=O)OCc1cccc(Oc2ccccc2)c1` (centres undefined), with “inactive”. Then `Cc1cccc(Nc2ccccc2C(=O)O)c1C`, with “inactive”. Then `NCCN`, with “inactive”; and `[O-]/[N+](=N\O)c1ccccc1`, with “inactive”; and `CC(=O)Oc1ccc(C(c2ccc(OC(C)=O)cc2)c2ccccn2)cc1`, with “inactive”.
